The values below come from PubChem BioAssay AID590 (National Center for Advancing Translational Sciences (NCATS), 2007).

Each structure is given as a SMILES string. Out of some 59,000 compounds screened, about 6,500 (11%) were called active. About 15% were inconclusive and are not listed. Cut-off read from the data, not from the text of the source: active = max dye-equivalent concentration above about 10 nM; inconclusive = mostly about 1.1 nM to 9.6 nM; inactive = weaker than that. This excerpt belongs to a sample that is enriched for actives.

The assay is described as follows: qHTS Assay for Spectroscopic Profiling in A350 Spectral Region. Conditions: Compound autofluorescence, 340/450 nm, Alexa 350 dye-equivalents; stronger effect = higher value. (In general: qHTS replaces the single test concentration by a dilution series.)
On to `CC(C)NS(=O)(=O)c1ccc(OCC(=O)Nc2ccc3c(c2)OCCO3)cc1`, for which the max dye-equivalent concentration entry is “inactive”.

Regarding `COc1ccccc1C(=O)NCCn1cc(SCC(=O)NCc2ccco2)c2ccccc21`, the max dye-equivalent concentration entry was “inactive”.

With `O=C(Oc1cccnc1)c1cc2ccccc2oc1=O`, the max dye-equivalent concentration was 96 nM (active).

For the molecule `O=C(c1cc(C(F)(F)F)cc(C(F)(F)F)c1)N1CCC2(CC1)CN(c1ccncc1)C2`, the max dye-equivalent concentration result was “inactive”.

Consider `Cc1c(C(=O)N2CCOCC2)[nH]c2ccc(OCc3ccccc3)cc12`, for which the max dye-equivalent concentration result is “inactive”.

Consider `CCNc1nc(NCC)nc(N(C)n2cnnc2)n1`, for which the max dye-equivalent concentration entry was “inactive”.

Regarding `CCOC(=O)CSc1nc2c(c(=O)n(Cc3ccccc3Cl)c(=O)n2C)n1C`, the max dye-equivalent concentration result is “inactive”.

With `Cc1ccc(S(=O)(=O)N2CCC(C(=O)N[C@@H](C)C(=O)NCc3ccccc3)CC2)cc1`, the max dye-equivalent concentration result is “inactive”.

Take `CCCCNC(=O)CSc1nnc(-c2ccco2)n1C`: the max dye-equivalent concentration entry is “inactive”.

In the case of `Cc1ccc(NC(=O)c2nc[nH]c2C(=O)N2CCCCC2)c(C(=O)c2ccccc2)c1`, the max dye-equivalent concentration result was “inactive”.

`CCOc1ccc(N=NS(=O)(=O)O)cc1`: the max dye-equivalent concentration entry was “inactive”.

In the case of `Nc1nc(N)c2[nH]c(CNc3ccc(C(=O)O)cc3)nc2n1`, the max dye-equivalent concentration entry is “inactive”.

For the molecule `CN(C(=O)CSc1nnnn1-c1ccccc1)C1CCCCC1`, the max dye-equivalent concentration result was “inactive”.

Take `CCC(=O)Nc1nc2ccccc2n1Cc1ccccc1C`: the max dye-equivalent concentration entry is “inactive”.

For the molecule `O=C(CN(Cc1ccccc1)C(=O)c1ccc2c(c1)OCCO2)NCc1ccc2c(c1)OCO2`, the max dye-equivalent concentration entry is “inactive”.

`CCOC(=O)CSc1nnc(CNC(=O)c2cccs2)n1-c1ccccc1`: the max dye-equivalent concentration result was “inactive”.

With `CCn1c(=N)c(C(=O)NCCCOC)cc2c(=O)n3cccc(C)c3nc21`, the max dye-equivalent concentration is 20000 nM (active).

Turning to `Cc1ccc2[nH]c(=O)c(-c3nc4c(C)cccn4c3NCc3ccco3)cc2c1`, the max dye-equivalent concentration entry was “inactive”.

`O=C(c1ccco1)N1CCC[C@@]2(CCN(Cc3nccs3)C2)C1`: the max dye-equivalent concentration entry is “inactive”.

Consider `CC(NCCO)C(=O)C12CC3CC(CC(C3)C1)C2` (stereo not drawn), for which the max dye-equivalent concentration was 43 nM (active).

On to `CCSc1nc(=S)n(CC)c(C)c1C(C)=O`, for which the max dye-equivalent concentration result is “inactive”.

In the case of `CCc1nnc(NC(=O)c2ccc(S(=O)(=O)NC3CCCCC3)cc2)s1`, the max dye-equivalent concentration result was “inactive”.

With `COc1ncc2nc(-c3ccc(Cl)cc3)c(=O)n(C)c2n1`, the max dye-equivalent concentration was 34 nM (active).

As for `CCOC(=O)CCCNC(=O)CN1C(=O)NC(CCc2ccccc2)C1=O` (stereo not drawn), the max dye-equivalent concentration result is “inactive”.

As for `O=C(CSc1nnc(-c2cnccn2)n1Cc1ccco1)c1ccc(Cl)c(Cl)c1`, the max dye-equivalent concentration entry is “inactive”.

With `Cc1ccc(N2CCN(c3ccc(C)cc3)C2c2ccccn2)cc1`, the max dye-equivalent concentration entry was “inactive”.

As for `Cc1cccc(C)c1NC(=O)CCCSc1nnc(-c2ccco2)n1-c1ccccc1`, the max dye-equivalent concentration entry was “inactive”.

Turning to `CC1(C)C/C(=C(/C#N)C(N)=O)CCO1`, the max dye-equivalent concentration result is “inactive”.

Take `COc1ccc(N2CCN(C(=O)CSc3nnc4ncccn34)CC2)cc1`: the max dye-equivalent concentration entry was “inactive”.

Regarding `Cc1cccc(NC(=O)CSc2nc3c(c(=O)[nH]2)CCC3)c1C`, the max dye-equivalent concentration entry was “inactive”.

`CCOc1ccc2[nH]c(=O)c(C(c3nnnn3CCOC)N3CCOCC3)cc2c1` (stereo not drawn): the max dye-equivalent concentration was 690 nM (active).

As to `Cc1cccn2c(=O)c3cc(C(=O)N4COCC4(C)C)n(C)c3nc12`, the max dye-equivalent concentration is 900 nM (active).

Turning to `Cc1ccccc1NC(=O)Cc1nnc(SCC(=O)N2CCN(c3ccccc3)CC2)n1C`, the max dye-equivalent concentration entry is “inactive”.

For the molecule `COc1ccc(CCNC(=O)C2CCN(c3nn4c(=O)cc(C)nc4s3)CC2)cc1OC`, the max dye-equivalent concentration entry was “inactive”.

Regarding `COc1ccc(NS(=O)(=O)c2ccc(NC(=O)C(C)(C(F)(F)F)C(F)(F)F)cc2)nn1`, the max dye-equivalent concentration was 23 nM (active).

For `CNC(=O)CSc1nnnn1-c1ccc(C)cc1C`, the max dye-equivalent concentration entry was “inactive”.

As to `Cc1cccc(NC(=O)CSc2nnc(CCCCCNC(=O)OC(C)(C)C)o2)c1C`, the max dye-equivalent concentration entry was “inactive”.

With `COc1ccc(S(=O)(=O)N2CCOCC2)cc1C(=O)Nc1nc2ccccc2s1`, the max dye-equivalent concentration was 26 nM (active).

In the case of `COC(=O)c1ccc(NC(=O)CSc2nnc(-c3ccncc3)n2C)cc1`, the max dye-equivalent concentration entry is “inactive”.

In the case of `CC(NC(=O)CSc1nc2c(cc1C#N)CN(C)CC2)c1ccccc1` (stereo not drawn), the max dye-equivalent concentration was 26 nM (active).

For `O=C(O)c1cscn1`, the max dye-equivalent concentration result is “inactive”.

As for `Cc1nc2cnc(N3CCNCC3)nc2n(Cc2ccc(F)cc2)c1=O`, the max dye-equivalent concentration was 110 nM (active).

For `Cc1nc(SCC(=O)Nc2cc(C)on2)c2c(C)c(C)sc2n1`, the max dye-equivalent concentration result is “inactive”.

With `c1coc(-c2nc3nc4ccccc4n3nc2-c2ccco2)c1`, the max dye-equivalent concentration entry was “inactive”.

As for `COc1ccccc1CNc1ncnc2ccc(-c3c(C)noc3C)cc12`, the max dye-equivalent concentration entry is “inactive”.

In the case of `Cc1ccc(C(=O)COc2cccc(NC(=O)c3ccco3)c2)cc1`, the max dye-equivalent concentration result is “inactive”.

On to `Cn1c(-c2ccco2)nc2cc3ccccc3cc21`, for which the max dye-equivalent concentration was 1100 nM (active).

As to `Cc1nc(Nc2ccc3c(c2)OCCO3)c2nnn(Cc3ccccc3Cl)c2n1`, the max dye-equivalent concentration was 980 nM (active).

For the molecule `O=c1c(CCc2ccccc2)nc2cncnc2n1C1CC1`, the max dye-equivalent concentration entry is “inactive”.

For the molecule `CCc1ccccc1NC(=O)CSc1nnc([C@@H](NC(=O)OC(C)(C)C)C(C)C)o1`, the max dye-equivalent concentration result is “inactive”.

For the molecule `CS(=O)(=O)N1CCC2(CCN(c3ccncc3)CC2)CC1`, the max dye-equivalent concentration entry is “inactive”.

Take `Cc1cc(NC(=O)c2cnn3cccnc23)n(-c2ccccc2)n1`: the max dye-equivalent concentration entry is “inactive”.

`CC(C)OCCCNC(=O)CNC(=O)c1cccs1`: the max dye-equivalent concentration entry is “inactive”.

With `O=C(Cn1c(=S)nc2ccccn21)N1CCc2ccccc2C1`, the max dye-equivalent concentration result was “inactive”.

On to `COc1ccccc1NC(=O)C1=C(C)NC2=C(C(=O)CCC2)C1c1ccc(C)o1` (stereo not drawn), for which the max dye-equivalent concentration is 16 nM (active).

In the case of `C=CCSC1=C(C#N)C(c2cc(Br)c(O)c(OC)c2)CC(=O)N1` (stereo not drawn), the max dye-equivalent concentration result is “inactive”.

`CN1CCN(C(=O)c2ccc(NS(=O)(=O)c3ccccc3)cc2)CC1`: the max dye-equivalent concentration result was “inactive”.

With `O=C1C2(c3ccccc3)CN(CCCO)CC1(c1ccccc1)CN(CCCO)C2`, the max dye-equivalent concentration result was “inactive”.

Regarding `CCC(=O)Nc1cccc(NC(=O)c2cccnc2)c1`, the max dye-equivalent concentration entry is “inactive”.

Take `O=C(Cn1c(-c2ccc(Cl)cc2)noc1=O)N1CCN(c2ccccc2F)CC1`: the max dye-equivalent concentration result was “inactive”.

As to `O=C(Nc1cc(C(F)(F)F)ccc1Cl)c1cc(C2CC2)on1`, the max dye-equivalent concentration result is “inactive”.

On to `CCOC(=O)N1CCC(NC(=O)C(C)n2c3ccccc3c3cnn(C)c(=O)c32)CC1` (stereo not drawn), for which the max dye-equivalent concentration result was “inactive”.

As for `O=C(NCCCNC(=O)NC1CCCCC1)NC1CCCCC1`, the max dye-equivalent concentration entry is “inactive”.

Regarding `Cc1cc(NC(=O)COC(=O)c2ccc(F)c(S(=O)(=O)N3CCOCC3)c2)no1`, the max dye-equivalent concentration entry is “inactive”.

Turning to `Clc1cccc(-c2nc3nc4ccccc4nc3n2Cc2ccco2)c1`, the max dye-equivalent concentration was 150 nM (active).

Consider `COc1ccc(N2CCN(C(c3cc4ccc(C)cc4[nH]c3=O)c3nnnn3C3CCCC3)CC2)cc1` (stereo not drawn), for which the max dye-equivalent concentration result was “inactive”.

Consider `CCCCn1c(SCC(=O)NCCc2ccc(OC)c(OC)c2)nc2c1c(=O)n(C)c(=O)n2C`, for which the max dye-equivalent concentration entry was “inactive”.

For the molecule `C=CCn1c(C)cc(C(=O)CN2C(=O)c3ccccc3C2=O)c1C`, the max dye-equivalent concentration entry was “inactive”.
